Results as given in PubChem BioAssay (NCI).
The panel holds about 79,000 compounds, 15% with a hit somewhere; the sample as a whole holds those more often. Active and inactive are the calls of the source. Cut-off read from the data, not from the text of the source: active = growth inhibition above about 70%; inactive = the rest.

Experiments:
[1] = NCI Yeast Anticancer Drug Screen. Data for the rad52 strain (AID 147);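 note: 0% = growth of vehicle-treated control cultures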; details: S. cerevisiae rad52 mutant growth inhibition, hits give high values
Procedure, shortened: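 Measured: yeast growth inhibition. System: strain with a defined DNA damage repair alteration. Reference: vehicle-treated control cultures.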

[2] = NCI Yeast Anticancer Drug Screen. Data for the wt1 strain (AID 149);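 note: 0% = growth of vehicle-treated wt1 cultures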; details: S. cerevisiae wt1 strain (SPY 50644) growth inhibition, hits give high values
Procedure, shortened: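 Compounds are added to wt1 yeast cultures. Growth is then measured. Inhibition is expressed relative to vehicle-treated controls.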

[3] = NCI Yeast Anticancer Drug Screen. Data for the rad50EPP+ strain (AID 151);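 note: 0% = growth of vehicle-treated control cultures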; details: S. cerevisiae rad50 mutant strain, hits give high values
Procedure, shortened: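 One strain with a rad50 alteration (rad50EPP+) was compound-treated, its growth then compared to that of vehicle controls.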

[4] = NCI Yeast Anticancer Drug Screen. Data for the mgt1 strain (AID 153); details: S. cerevisiae mgt1 mutant growth inhibition, hits give high values
Procedure, shortened: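 After exposure of the mgt1 yeast mutant to compound, growth was measured and reported as inhibition compared with vehicle controls.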

[5] = NCI Yeast Anticancer Drug Screen. Data for the rad50 strain (AID 155);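 note: 0% = growth of vehicle-only cultures of the same strain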; details: S. cerevisiae rad50 strain growth inhibition, hits give high values
Procedure, shortened: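 Inhibition values express reduced yeast growth in compound-treated cultures relative to vehicle-treated controls.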

[6] = NCI Yeast Anticancer Drug Screen. Data for the mec2-1 strain (AID 157); details: S. cerevisiae mec2-1 strain, hits give high values
Procedure, shortened: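 Test agents were screened against the mec2-1 yeast strain, with defined DNA repair or cell cycle alteration. Growth was scored as inhibition against vehicle-only controls.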

[7] = NCI Yeast Anticancer Drug Screen. Data for the rad14 strain (AID 159);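 note: 0% = growth of vehicle-treated control cultures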; details: S. cerevisiae rad14 strain growth inhibition, hits give high values
Procedure, shortened: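 A mutant yeast strain defective in DNA damage repair is treated with compound; inhibition of its growth is scored against untreated, vehicle-exposed cultures.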

[8] = NCI Yeast Anticancer Drug Screen. Data for the sgs1 mgt1 strain (AID 161);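 note: 0% = growth of cultures given vehicle only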; details: S. cerevisiae sgs1 mgt1 strain, hits give high values
Procedure, shortened: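 Test agents were incubated with a DNA-repair-mutant yeast strain. Growth was then read and compared against vehicle-treated controls.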

[9] = NCI Yeast Anticancer Drug Screen. Data for the CLN2oe strain (AID 163);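 note: 0% = growth of vehicle-only control cultures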; details: S. cerevisiae CLN2oe strain, hits give high values
Procedure, shortened: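 Here, growth inhibition in a cell-cycle-altered yeast strain after compound exposure was quantified against vehicle control growth.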

[10] = NCI Yeast Anticancer Drug Screen. Data for the cln2 rad14 strain (AID 165);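 note: 0% = growth equal to vehicle treated cultures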; details: S. cerevisiae cln2 rad14 strain, hits give high values
Procedure, shortened: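 Growth of compound-exposed yeast (cln2 rad14 genotype) measured and expressed as inhibition relative to vehicle.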

[11] = NCI Yeast Anticancer Drug Screen. Data for the bub3 strain (AID 167); details: S. cerevisiae bub3 mutant strain, hits give high values
Procedure, shortened: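 Steps: expose the mutant yeast strain to compound; grow alongside vehicle-treated cultures; measure growth; express inhibition against the vehicle cultures.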

[12] = NCI Yeast Anticancer Drug Screen. Data for the wt2 strain (AID 169);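 note: 0% = growth of vehicle-treated yeast cultures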; details: S. cerevisiae wt2 strain growth inhibition, hits give high values
Procedure, shortened: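 Genetically defined yeast strains from a DNA-repair/cell-cycle panel were used. Compound-exposed yeast growth was measured, and the inhibition was calculated relative to vehicle treatment.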

[13] = NCI Yeast Anticancer Drug Screen. Data for the mlh1 strain (AID 171);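 note: 0% = growth of vehicle-treated control cultures of the same strain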; details: S. cerevisiae mlh1 strain growth inhibition, hits give high values
Procedure, shortened: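 Here the genetically defined yeast mutant is grown with each compound, and the extent to which its growth falls below that of vehicle-exposed cells is reported.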

[14] = NCI Yeast Anticancer Drug Screen. Data for the sgs1 strain (AID 173);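 note: 0% = growth of vehicle-only control cultures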; details: S. cerevisiae sgs1 mutant, hits give high values
Procedure, shortened: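 Relative growth inhibition, referenced to vehicle, was determined in a yeast strain with a defined alteration affecting DNA damage repair or cell cycle control after compound exposure.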

[15] = NCI Yeast Anticancer Drug Screen. Data for the mlh1 rad18 strain (AID 175); details: S. cerevisiae mlh1 rad18 strain growth inhibition, hits give high values
Procedure, shortened: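 In this whole-cell yeast screen, a strain with altered DNA damage repair is challenged with compound, and its growth is measured against matched vehicle-treated controls.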

[16] = NCI Yeast Anticancer Drug Screen. Data for the rad18 strain (AID 177); details: S. cerevisiae rad18 mutant growth inhibition, hits give high values
Procedure, shortened: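 Screen uses a yeast strain with a defined lesion in DNA damage repair; compound effect is read as loss of growth compared to untreated vehicle cultures.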

[17] = at 5.0 µM (retest, dose inferred, filed as 0.5)
[18] = at 50.0 µM (retest, dose inferred, filed as 5.0)

Measured: growth inhibition

CCOC(=O)C1N=[N+](c2ccccc2)C(=O)/C1=C\n1c(=S)[nH]c2ccc([N+](=O)[O-])cc21 (stereo not drawn)
active: [5]; [18] 94% | [6]; [18] 96% | [10]; [18] 95% | [11]; [17] 97% | [11]; [18] 99% | [15]; [18] 94%
inactive: [1]; at 1.2 µM 0% | [1]; at 3.7 µM 1% | [1]; at 11.0 µM 2% | [1]; at 33.0 µM 0% | [1]; at 100.0 µM 9% | [2]; at 1.2 µM 1% | [2]; at 3.7 µM 3% | [2]; at 11.0 µM 2% | [2]; at 33.0 µM 3% | [2]; at 100.0 µM 6% | [3]; at 1.2 µM 0% | [3]; at 3.7 µM 1% | [3]; at 11.0 µM 4% | [3]; at 33.0 µM 2% | [3]; at 100.0 µM 6% | [4]; at 1.2 µM -1% | [4]; at 3.7 µM -1% | [4]; at 11.0 µM 0% | [4]; at 33.0 µM -11% | [4]; at 100.0 µM 5% | [5]; at 1.2 µM -6% | [5]; at 3.7 µM -14% | [5]; [17] 21% | [5]; at 11.0 µM -18% | [5]; at 33.0 µM 3% | [5]; at 50.0 µM 5.15% | [5]; at 100.0 µM 7% | [6]; at 1.2 µM 1% | [6]; at 3.7 µM 1% | [6]; [17] 13% | [6]; at 11.0 µM 2% | [6]; at 33.0 µM 7% | [6]; at 50.0 µM 17.2% | [6]; at 100.0 µM 9% | [7]; at 1.2 µM 0% | [7]; at 3.7 µM -2% | [7]; at 11.0 µM 1% | [7]; at 33.0 µM 2% | [7]; at 100.0 µM 8% | [8]; [17] -4% | [8]; [18] 63% | [8]; at 50.0 µM 19.9% | [9]; at 1.2 µM 1% | [9]; at 3.7 µM -1% | [9]; at 11.0 µM -1% | [9]; at 33.0 µM 4% | [9]; at 100.0 µM 3% | [10]; [17] 53% | [10]; at 50.0 µM 47.9% | [11]; at 1.2 µM -7% | [11]; at 3.7 µM 1% | [11]; at 11.0 µM 1% | [11]; at 33.0 µM 3% | [11]; at 50.0 µM 20.8% | [11]; at 100.0 µM 3% | [12]; at 1.2 µM 0% | [12]; at 3.7 µM 0% | [12]; at 11.0 µM -1% | [12]; at 33.0 µM 1% | [12]; at 100.0 µM 3% | [13]; at 1.2 µM 0% | [13]; at 3.7 µM 1% | [13]; at 11.0 µM 2% | [13]; at 33.0 µM 4% | [13]; at 100.0 µM 8% | [14]; at 1.2 µM 0% | [14]; at 3.7 µM 1% | [14]; at 11.0 µM -9% | [14]; at 33.0 µM 8% | [14]; at 100.0 µM 16% | [15]; [17] 24% | [15]; at 50.0 µM 5.05% | [16]; at 1.2 µM -2% | [16]; at 3.7 µM 1% | [16]; at 11.0 µM 3% | [16]; at 33.0 µM 7% | [16]; at 100.0 µM 15%
